Assay results: article PMC5540273 (PLoS ONE, 2017)

These compounds were tested on CDKL3. Settings: concentration: 1 μM, replicates: in singlicate; n = 1.
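Also: KINOMEscan kinase panel screen.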

| Structure (SMILES) | %Inh [%] |
| --- | --- |
| Nc1nc(-c2nccs2)c(-c2ccnc3ccccc23)s1 [GW693542] | 0 |
| CC1=C(C(=O)Nc2cc3cn[nH]c3cc2F)C(c2ccc(C(F)(F)F)cc2)CC(=O)N1 (stereo not shown) [GSK429286] | 0 |
| Cc1cccc(-c2nc(Nc3ccc4[nH]ncc4c3)c3ccccc3n2)n1 [GW857175] | 4 |
| Cc1cc(NCC(c2ccccc2)c2ccccc2)nc(NCc2ccc(C(F)(F)F)cc2)n1 [GW497681] | 0 |
| CSc1nn2c(=O)cc(N3CCOCC3)nc2n1Cc1cccc(C(F)(F)F)c1C [GSK2363608] | 0 |
| COC(=O)c1c(-c2ccccc2)c2cc(OC)ccc2c(=O)n1Cc1ccccc1 | 12 |
| Cn1ccc2ncnc(Oc3ccc(Nc4nc5ccccc5[nH]4)cc3)c21 | 11 |
| COc1cc(Nc2nccc(N3CCC(NC(=O)Nc4cc(C)ccc4C)C3)n2)cc(OC)c1OC (stereo not shown) [GSK1379762] | 0 |
| O=C(Nc1ccccc1)Nc1cccc(Oc2ccc3nccn3n2)c1 | 0 |
| Cl.O=C(Nc1cccc(-c2nn3ncccc3c2-c2ccnc(Nc3cccnc3)n2)c1)c1c(F)cccc1F [GSK312879] | 0 |
| CCn1c(-c2ccccn2)nc2cnccc21 [SB-736398] | 0 |
| CC(C)(C)c1ccc(C(=O)Nc2cn3cc(Cl)ccc3n2)cc1 | 0 |
| Cl.NC(=O)c1cccc(Nc2nccc(Nc3ccc(Oc4cccc(Cl)c4)c(Cl)c3)n2)c1 [GW659008] | 0 |
| Cc1ccccc1-n1cnc2c(N)ncnc21 [SKF-97510] | 39 |
| COc1ccc2nc(-c3cccc(C)n3)nc(Nc3ccncc3)c2c1 [GSK204919] | 0 |
| Cc1nnc(-c2ccc3occ(-c4ccc(S(C)=O)cc4)c3c2)[nH]1 (stereo not shown) | 0 |
| Cc1cccc(-c2cc(Nc3ccncc3)c3ccccc3n2)n1 [GSK223675] | 0 |
| Cc1csc(-c2nc(Nc3ccncc3)c3ccccc3n2)n1 [GW869640] | 19 |

| Structure (SMILES) | %Inh [%] |
| --- | --- |
| Cn1ccc2ncnc(Oc3cccc(C(=O)Nc4ccccc4)c3)c21 | 0 |
| O=C(Nc1n[nH]c2cc(-c3cccc(F)c3F)ccc12)C1CC1 [SB-733894] | 48 |
| Cc1cc(-c2ccc3c(c2)CC[C@@H](N[C@@H](C)c2ccccc2)C3)cnc1N.Cl [GW412617] | 0 |
| Cc1ccc(NC(=O)Nc2cccc(Cl)c2)cc1-c1ccc(C(=O)Nc2ccncc2)cc1 [GSK1398468] | 0 |
| CN(C)CCN(C)C(=O)c1cc(-c2ccncc2)c(-c2ccc(Cl)c(O)c2)o1.Cl.Cl [SB-710397] | 0 |
| O=C(Nc1n[nH]c2nc(-c3nccs3)c(Br)cc12)C1CC1 [SB-742251] | 0 |
| Cc1cccc(-c2nc(C)cc(Nc3ccncc3)n2)n1 [GSK257997] | 0 |
| Cc1cccc(-c2nc(Nc3cccc(C(N)=O)c3)c3ccccc3n2)n1 [GW876019] | 0 |
| COc1cc2ncnc(Nc3ccc4nc(-c5ccccc5)[nH]c4c3)c2cc1OC.Cl [GW282450] | 0 |
| CN1C(=O)C(Nc2ccc(Cl)c(C(=O)O)c2)=C(c2ccc(Cl)cc2)C1=O [SB-404290] | 0 |
| Cc1cccc(-c2nc(Nc3ccncc3)c3ccccc3n2)n1 [GW855857] | 0 |
| CCn1c(-c2cccnc2O)nc2cnccc21 [SB-736715] | 10 |
| COc1ccccc1-c1ccc2c(NC(=O)C3CC3)n[nH]c2n1 [SB-711239] | 20 |
| CS(=O)(=O)c1ccc(-c2nc3n(c2-c2ccncc2)CCC3)cc1 [SKF-105942] | 0 |
| CC(C)(C)c1ccc(C(=O)Nc2cn3cc(-c4cccnc4)ccc3n2)cc1 | 20 |
| Cc1c(Cn2ccn3c(=O)cc(N4CCOCC4)nc23)cccc1C(F)(F)F [GSK2289044] | 0 |
| O=C(O)COc1ncnc2cc(-c3ccc4[nH]ncc4c3)sc12 | 13 |

Each compound was assayed on CDKL5. Settings: concentration: 1 μM, replicates: in singlicate; n = 1.

| Structure (SMILES) | %Inh [%] |
| --- | --- |
| Nc1nc(-c2nccs2)c(-c2ccnc3ccccc23)s1 [GW693542] | 4 |
| CC1=C(C(=O)Nc2cc3cn[nH]c3cc2F)C(c2ccc(C(F)(F)F)cc2)CC(=O)N1 (stereo not shown) [GSK429286] | 10 |
| Cc1cccc(-c2nc(Nc3ccc4[nH]ncc4c3)c3ccccc3n2)n1 [GW857175] | 18 |
| Cc1cc(NCC(c2ccccc2)c2ccccc2)nc(NCc2ccc(C(F)(F)F)cc2)n1 [GW497681] | 0 |
| CSc1nn2c(=O)cc(N3CCOCC3)nc2n1Cc1cccc(C(F)(F)F)c1C [GSK2363608] | 0 |
| COC(=O)c1c(-c2ccccc2)c2cc(OC)ccc2c(=O)n1Cc1ccccc1 | 0 |
| Cn1ccc2ncnc(Oc3ccc(Nc4nc5ccccc5[nH]4)cc3)c21 | 0 |
| COc1cc(Nc2nccc(N3CCC(NC(=O)Nc4cc(C)ccc4C)C3)n2)cc(OC)c1OC (stereo not shown) [GSK1379762] | 7 |
| O=C(Nc1ccccc1)Nc1cccc(Oc2ccc3nccn3n2)c1 | 2 |
| Cl.O=C(Nc1cccc(-c2nn3ncccc3c2-c2ccnc(Nc3cccnc3)n2)c1)c1c(F)cccc1F [GSK312879] | 0 |
| CCn1c(-c2ccccn2)nc2cnccc21 [SB-736398] | 0 |
| CC(C)(C)c1ccc(C(=O)Nc2cn3cc(Cl)ccc3n2)cc1 | 0 |
| Cl.NC(=O)c1cccc(Nc2nccc(Nc3ccc(Oc4cccc(Cl)c4)c(Cl)c3)n2)c1 [GW659008] | 0 |
| Cc1ccccc1-n1cnc2c(N)ncnc21 [SKF-97510] | 0 |
| COc1ccc2nc(-c3cccc(C)n3)nc(Nc3ccncc3)c2c1 [GSK204919] | 0 |
| Cc1nnc(-c2ccc3occ(-c4ccc(S(C)=O)cc4)c3c2)[nH]1 (stereo not shown) | 12 |
| Cc1cccc(-c2cc(Nc3ccncc3)c3ccccc3n2)n1 [GSK223675] | 1 |
| Cc1csc(-c2nc(Nc3ccncc3)c3ccccc3n2)n1 [GW869640] | 19 |

| Structure (SMILES) | %Inh [%] |
| --- | --- |
| Cn1ccc2ncnc(Oc3cccc(C(=O)Nc4ccccc4)c3)c21 | 0 |
| O=C(Nc1n[nH]c2cc(-c3cccc(F)c3F)ccc12)C1CC1 [SB-733894] | 0 |
| Cc1cc(-c2ccc3c(c2)CC[C@@H](N[C@@H](C)c2ccccc2)C3)cnc1N.Cl [GW412617] | 0 |
| Cc1ccc(NC(=O)Nc2cccc(Cl)c2)cc1-c1ccc(C(=O)Nc2ccncc2)cc1 [GSK1398468] | 0 |
| CN(C)CCN(C)C(=O)c1cc(-c2ccncc2)c(-c2ccc(Cl)c(O)c2)o1.Cl.Cl [SB-710397] | 2 |
| O=C(Nc1n[nH]c2nc(-c3nccs3)c(Br)cc12)C1CC1 [SB-742251] | 0 |
| Cc1cccc(-c2nc(C)cc(Nc3ccncc3)n2)n1 [GSK257997] | 6 |
| Cc1cccc(-c2nc(Nc3cccc(C(N)=O)c3)c3ccccc3n2)n1 [GW876019] | 1 |
| COc1cc2ncnc(Nc3ccc4nc(-c5ccccc5)[nH]c4c3)c2cc1OC.Cl [GW282450] | 1 |
| CN1C(=O)C(Nc2ccc(Cl)c(C(=O)O)c2)=C(c2ccc(Cl)cc2)C1=O [SB-404290] | 16 |
| Cc1cccc(-c2nc(Nc3ccncc3)c3ccccc3n2)n1 [GW855857] | 0 |
| CCn1c(-c2cccnc2O)nc2cnccc21 [SB-736715] | 0 |
| COc1ccccc1-c1ccc2c(NC(=O)C3CC3)n[nH]c2n1 [SB-711239] | 3 |
| CS(=O)(=O)c1ccc(-c2nc3n(c2-c2ccncc2)CCC3)cc1 [SKF-105942] | 4 |
| CC(C)(C)c1ccc(C(=O)Nc2cn3cc(-c4cccnc4)ccc3n2)cc1 | 0 |
| Cc1c(Cn2ccn3c(=O)cc(N4CCOCC4)nc23)cccc1C(F)(F)F [GSK2289044] | 16 |
| O=C(O)COc1ncnc2cc(-c3ccc4[nH]ncc4c3)sc12 | 17 |
